# Experimental data published in PubChem BioAssay (NCATS).
# Results filed as inconclusive are left out. Entries that show only a call come without a potency. Activity calls are given as the source filed them. Calls come from the whole dose curve; as a rule, active = well fitted cell-killing curve with a large enough effect; inconclusive = small, poorly fitted or top-dose-only effect, or effect the other way; inactive = no such curve, though single readings can be large or run the other way.
# Key:
# [1] = Quantitative High-Throughput drug screen in 47 multiple myeloma cell lines against the NCATS MIPE library collection: H1112_PLB cell viability assay (AID 1918967; note: nearly all actives have a fitted effect of over 30% in size)
# Summary of the method: (§1)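 We plated 500 myeloma cells per well, pinned in MIPE 4.0 compounds, and incubated for 48 hours at 37C. ATP was then quantified with CellTiter-Glo, with DMSO and media-only wells defining 100% and 0%.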
# [2] = Quantitative High-Throughput drug screen in 47 multiple myeloma cell lines against the NCATS MIPE library collection: KMS27_JCRB cell viability assay (AID 1918970); note: nearly all actives have a fitted effect of over 30% in size
# Summary of the method: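 Viability inhibition screen, 48 h compound exposure, luminescent ATP read-out.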
# [3] = Quantitative High-Throughput drug screen in 47 multiple myeloma cell lines against the NCATS MIPE library collection: KMS26_JCRB cell viability assay (AID 1918975); note: nearly all actives have a fitted effect of over 45% in size
# Summary of the method: (§2)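 Relative luminescence from CellTiter-Glo served as the viability signal, referenced to DMSO-treated (100%) and cell-free medium (0%) controls. Treatment lasted 48 hours at 37C with 500 cells per well.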
# [4] = Quantitative High-Throughput drug screen in 47 multiple myeloma cell lines against the NCATS MIPE library collection: MOLP8_DSMZ cell viability assay (AID 1918977); note: nearly all actives have a fitted effect of over 45% in size
# Summary of the method: (§3)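 Cells were exposed to library compounds for 48 hours, after which ATP was measured by CellTiter-Glo. Signal was taken as median relative luminescence units.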
# [5] = Quantitative High-Throughput drug screen in 47 multiple myeloma cell lines against the NCATS MIPE library collection: KMS12BM_JCRB cell viability assay (AID 1918971); note: nearly all actives have a fitted effect of over 35% in size
# Summary of the method: as §2
# [6] = Quantitative High-Throughput drug screen in 47 multiple myeloma cell lines against the NCATS MIPE library collection: KMS12PE_JCRB cell viability assay (AID 1918972); note: nearly all actives have a fitted effect of over 30% in size
# Summary of the method: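 Viability readout: CellTiter-Glo luminescence following 5 min room-temperature incubation with reagent. Prior exposure: 48 h, 37C, humidified 5% CO2, 500 cells per well.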
# [7] = Quantitative High-Throughput drug screen in 47 multiple myeloma cell lines against the NCATS MIPE library collection: KMS21BM_JCRB cell viability assay (AID 1918974); details: ATP luminescence, 48 h; viability: at 45.8 µM (top of the series) unless noted
# Summary of the method: as §1
# [8] = Quantitative High-Throughput drug screen in 47 multiple myeloma cell lines against the NCATS MIPE library collection: MMM1_PLB cell viability assay (AID 1918976); note: nearly all actives have a fitted effect of over 35% in size
# Summary of the method: as §3
# [9] = Quantitative High-Throughput drug screen in 47 multiple myeloma cell lines against the NCATS MIPE library collection: KMS20_JCRB cell viability assay (AID 1918973); note: nearly all actives have a fitted effect of over 45% in size
# Summary of the method: as §1
# Potency is the fitted concentration of half-maximal effect.
SMILES,Potency [1],Potency [2],Potency [3],Potency [4],Potency [5],Potency [6],Potency [7],Potency [8],Potency [9]
O=C(NOCC(O)CO)c1cc(Br)c(F)c(F)c1Nc1ccc(I)cc1F (stereo not given),0.118 µM (active),inactive,inactive,inactive,,,,,
O=C(Nc1c(Cl)cncc1Cl)c1ccc(OC(F)F)c(OCC2CC2)c1,inactive,inactive,,,inactive,inactive,inactive,,
N#CC1(c2ccc(NC(=O)c3cccnc3NCc3ccncc3)cc2)CCCC1,inactive,inactive,,,23.5 µM (active),0.469 µM (active),,18.7 µM (active),
O=C(O)c1cc(O)c2c(c1)C(=O)c1cccc(O)c1C2=O,inactive,,,38.2 µM (active),,inactive,,2.15 µM (active),
O=c1[nH]cnc2c1ncn2[C@H]1CC[C@@H](CO)O1,inactive,,inactive,inactive,,inactive,,,
Cc1ccc([C@@H]2O[C@H](CO)[C@@H](O)[C@H](O)[C@@H]2O)cc1Cc1ccc(-c2ccc(F)cc2)s1,inactive,23.5 µM (active),,inactive,inactive,20.9 µM (active),,,
C[N+]1(C)[C@@H]2CC(OC(=O)[C@H](CO)c3ccccc3)C[C@H]1[C@H]1O[C@@H]12 (stereo not given in full),inactive,inactive,inactive,inactive,inactive,inactive,,,inactive
O=C(NC1CCOCC1)c1ccc(-c2cc(-c3cn[nH]c3-c3ccccn3)ccn2)cc1,inactive,inactive,,,inactive,inactive,,,
CC(=O)OC1C(C)OC(Oc2c(-c3ccc(O)cc3)oc3cc(O)cc(O)c3c2=O)C(O)C1OC(C)=O (stereo not given),inactive,,,,,,,2.96 µM (active),11.8 µM (active)
CON=C(C(=O)N[C@@H]1C(=O)N2C(C(=O)OCOC(=O)C(C)(C)C)=C(C=Cc3scnc3C)CS[C@H]12)c1csc(N)n1,inactive,,,inactive,inactive,,,,inactive
C[N+](C)(C)CC(=O)O,inactive,,,,,inactive,,,
CC=C(C)C(=O)O[C@H]1C(C)=C[C@]23C(=O)[C@@H](C=C(CO)[C@@H](O)[C@]12O)[C@H]1[C@@H](C[C@H]3C)C1(C)C,0.526 µM (active),9.35 µM (active),,,,18.7 µM (active),8.33 µM (active),18.7 µM (active),
CC(C)(C)c1cc(C(=O)O)c(NC(=O)Nc2ccc3[nH]ncc3c2)s1,inactive,inactive,inactive,,,,,inactive,
O=c1c(-c2ccc(O)cc2)coc2cc(O[C@@H]3O[C@H](CO)[C@H](O)[C@H](O)[C@H]3O)ccc12,inactive,,inactive,,inactive,inactive,,,
CN(C)c1cc(NC(=O)CNC(C)(C)C)c(O)c2c1C[C@@H]1C[C@H]3[C@H](N(C)C)C(=O)C(C(N)=O)=C(O)[C@@]3(O)C(=O)C1=C2O,inactive,inactive,,9.35 µM (active),inactive,inactive,,14.8 µM (active),
c1ccc2c(-c3cnn4cc(-c5ccc(N6CCNCC6)cc5)cnc34)ccnc2c1,3.32 µM (active),,,,14.8 µM (active),,,,
COc1ccc(Cc2ccc(NC(N)=O)cc2)cc1-c1cccc(Cl)c1,inactive,,inactive,,,,,,
O=C(O)C(O)Cc1ccc(O)c(O)c1 (stereo not given),inactive,inactive,20.9 µM (active),20.9 µM (active),,inactive,0.0083 µM (active),5.26 µM (active),
CC(C)(C)COc1ccc(-n2cc(C(=O)O)cn2)cc1C#N,inactive,inactive,inactive,inactive,inactive,inactive,,,
O=C(CCN1CCN(C(=O)OCc2cc(Cl)cc(Cl)c2)CC1)c1ccc2[nH]c(=O)oc2c1,inactive,,,inactive,inactive,inactive,,10.5 µM (active),
CC1(C)CCC(CN2CCN(c3ccc(C(=O)NS(=O)(=O)c4ccc(NCC5CCOCC5)c([N+](=O)[O-])c4)c(Oc4cnc5[nH]ccc5c4)c3)CC2)=C(c2ccc(Cl)cc2)C1,0.264 µM (active),0.118 µM (active),18.7 µM (active),18.7 µM (active),0.0526 µM (active),0.0833 µM (active),,0.166 µM (active),
CCOC(CN1C(=O)[C@](CC(=O)Nc2ccc(C)cc2)(NC(=O)Nc2ccc(C)cc2)c2ccccc21)OCC,inactive,26.4 µM (active),,inactive,,,,23.5 µM (active),
O=C(O)C=Cc1ccc(O)c(O)c1,inactive,16.6 µM (active),,20.9 µM (active),20.9 µM (active),,13.2 µM (active),7.43 µM (active),
